Experimental data reported in PubChem BioAssay (EPA / NIEHS).
The source made the active and inactive calls. How the source made its calls: active means hit-call score of the fitted dose curve at least 0.9, where 1 is the maximum; inconclusive means response in the unintended direction; inactive means score below 0.9.

molecular target: Estrogen receptor (Homo sapiens) (UniProt P03372); assay: OT_ERa_GFPERaERE_0120: Odyssey Thera (OT) 2-hour HeLa Transcription Induction Assay for Estrogen Receptor (AID 2283382)
Procedure: OT_ERa_GFPERaERE_0120 is a cell-based, single-readout assay that uses HeLa, a human cervix cell line, with measurements taken at 2 hours after chemical dosing in a 384-well plate.OT_ERa_GFPERaERE_0120 is one of one assay component(s) measured or calculated from the OT_ERa_GFPERaERE_0120 assay. It is designed to make measurements of fluorescent protein induction, a form of inducible reporter, as detected with optical microscopy: fluorescence microscopy signals by Microscopy technology.Data from the assay component OT_ERa_GFPERaERE_0120 was analyzed into 1 assay endpoint. This assay endpoint, OT_ERa_EREGFP_0120, was analyzed in the positive analysis fitting direction relative to DMSO as the negative control and baseline of activity. Using a type of inducible reporter, measures of receptor for gain-of-signal activity can be used to understand the reporter gene at the pathway-level as they relate to the gene ESR1. Furthermore, this assay endpoint can be referred to as a primary readout, because the performed assay has only produced 1 assay endpoint. To generalize the intended target to other relatable targets, this assay endpoint is annotated to the nuclear receptor intended target family, where the subfamily is steroidal.
All assay endpoints are quantified using high content image analysis algorithms.

Sequence of Estrogen receptor (Homo sapiens) (P03372 whole entry, looked up): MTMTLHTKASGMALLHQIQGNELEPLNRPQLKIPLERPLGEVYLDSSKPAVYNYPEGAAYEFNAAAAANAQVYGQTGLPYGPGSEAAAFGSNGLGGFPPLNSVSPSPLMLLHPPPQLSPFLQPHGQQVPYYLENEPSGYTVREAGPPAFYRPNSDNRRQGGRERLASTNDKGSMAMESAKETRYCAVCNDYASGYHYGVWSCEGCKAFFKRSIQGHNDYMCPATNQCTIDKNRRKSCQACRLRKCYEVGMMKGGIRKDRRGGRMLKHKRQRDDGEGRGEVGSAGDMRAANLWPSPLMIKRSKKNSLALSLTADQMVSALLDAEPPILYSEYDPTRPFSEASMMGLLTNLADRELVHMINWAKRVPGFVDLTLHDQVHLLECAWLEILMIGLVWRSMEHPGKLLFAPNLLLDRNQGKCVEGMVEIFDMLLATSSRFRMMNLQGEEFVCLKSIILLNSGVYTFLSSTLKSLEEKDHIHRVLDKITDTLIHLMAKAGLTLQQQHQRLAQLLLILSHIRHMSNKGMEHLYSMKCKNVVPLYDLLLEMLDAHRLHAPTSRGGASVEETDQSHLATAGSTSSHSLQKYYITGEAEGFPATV

SMILES	outcome
CCC(C)n1c(=O)[nH]c(C)c(Br)c1=O (stereo not given)	inactive
CCSC(=O)N1CCCCCC1	inactive
O=C(O)c1c(Cl)ccc2cc(Cl)cnc12	inactive
CCOc1cc(C(C)(C)C)ccc1C1COC(c2c(F)cccc2F)=N1 (stereo not given)	inactive
Clc1cccc(C(Cl)(Cl)Cl)n1	inactive
CSC(=O)c1c(C(F)F)nc(C(F)(F)F)c(C(=O)SC)c1CC(C)C	inactive
COP(=S)(OC)SCn1nnc2ccccc2c1=O	inactive
CN/C(=N\[N+](=O)[O-])NCc1cnc(Cl)s1	inactive
COCC(C)N(C(=O)CCl)c1c(C)csc1C (stereo not given)	inactive
CC(C)NC(=O)N1CC(=O)N(c2cc(Cl)cc(Cl)c2)C1=O	inactive
COP(=O)(OC)O/C(C)=C/C(=O)N(C)C	inactive
CCN(CC)c1nc(C)cc(OP(=S)(OC)OC)n1	inactive
CC1(C)CCC(=Cc2ccc(Cl)cc2)C1(O)Cn1cncn1 (stereo not given)	inactive
Clc1nc(Cl)nc(Nc2ccccc2Cl)n1	inactive
COc1ccc(-c2ccccc2)cc1NNC(=O)OC(C)C	inactive
CCNC(=O)NC(=O)C(C#N)=NOC	inactive
CC(C)Oc1cccc(NC(=O)c2ccccc2C(F)(F)F)c1	inactive
CCOP(=O)(OCC)Oc1nc(Cl)c(Cl)cc1Cl	inactive
Nc1c(Cl)c(Cl)nc(C(=O)O)c1Cl	inactive
CC1(C)C(C=C(Cl)Cl)C1C(=O)OC(C#N)c1cccc(Oc2ccccc2)c1 (stereo not given)	inactive

SMILES	outcome
CS(=O)(=O)c1cc(C(F)(F)F)ccc1C(=O)c1cnoc1C1CC1	inactive
Nc1c(Cl)c(F)nc(OCC(=O)O)c1Cl	inactive
CC(C)Nc1nc(Cl)nc(NC(C)C)n1	inactive
Cc1c(COC(=O)[C@@H]2[C@H](/C=C(\Cl)C(F)(F)F)C2(C)C)cccc1-c1ccccc1	inactive
COC(=O)N(C(=O)N1CO[C@@]2(C(=O)OC)Cc3cc(Cl)ccc3C2=N1)c1ccc(OC(F)(F)F)cc1	inactive
CCCN(CC)CC1COC2(CCC(C(C)(C)C)CC2)O1 (stereo not given)	inactive
CC(C)(C)C(=O)C(Oc1ccc(Cl)cc1)n1cncn1 (stereo not given)	inactive
C=CCOC(=O)C(C)(C)OC(=O)c1cc(-n2c(=O)cc(C(F)(F)F)n(C)c2=O)ccc1Cl	inactive
Cc1nc(N(C)C)nc(OC(=O)N(C)C)c1C	inactive
CC1(C)C(C(=O)OC(C#N)c2cccc(Oc3ccccc3)c2)C1(C)C (stereo not given)	inactive
CCCCC(C#N)(Cn1cncn1)c1ccc(Cl)cc1 (stereo not given)	inactive
N#Cc1c[nH]cc1-c1cccc2c1OC(F)(F)O2	inactive
CCOc1nc(C(Cl)(Cl)Cl)ns1	inactive
COCc1cnc(C2=NC(C)(C(C)C)C(=O)N2)c(C(=O)O)c1 (stereo not given)	inactive
COC(=O)c1c(C(F)F)nc(C(F)(F)F)c(C2=NCCS2)c1CC(C)C	inactive
CC(C)C1(C)N=C(c2ncccc2C(=O)O)NC1=O (stereo not given)	inactive
O=c1n(Cl)c(=O)n(Cl)c(=O)n1Cl	inactive
N#Cc1c(Cl)cccc1Cl	inactive
CCOC(=O)C(C)OC(=O)c1cc(Oc2ccc(C(F)(F)F)cc2Cl)ccc1[N+](=O)[O-] (stereo not given)	inactive
COc1cc(OC)nc(NC(=O)NS(=O)(=O)c2ncccc2OCC(F)(F)F)n1	inactive
